Experimental findings from PubChem BioAssay (EPA / NIEHS) are described below.

SMILES strings stand for the structures. Activity calls are given as the source filed them. How the source made its calls: active means hit-call score of the fitted dose curve at least 0.9, where 1 is the maximum; inactive means score below 0.9.

The nature of experiment [1]: ATG_CRE_CIS: Attagene CIS-FACTORIAL HepG2 Assay for human cAMP Responsive Element (CRE) binding protein 3 (AID 2282926). The conditions noted are these: HepG2 CRE cis-reporter, Attagene multiplexed mRNA; actives raise or lower the signal. The gist of the method: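 Induced reporter mRNA from a CRE cis element, measured in HepG2 among many multiplexed units at 24 h. Detection used RT-PCR plus capillary electrophoresis of fluorescent fragments; DMSO served as negative control.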

The target in experiment [2] is CCAAT/enhancer-binding protein beta (Homo sapiens) (UniProt P17676). Briefly: ATG_C_EBP_CIS: Attagene CIS-FACTORIAL HepG2 Assay for human CCAAT/Enhancer Binding Protein (C/EBP) beta (AID 2282927). Conditions: HepG2 Attagene cis-factorial transcription factor reporter; actives raise or lower the signal. The gist of the method:
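Following a 24 h incubation with test chemical, transfected HepG2 cells yielded RNA whose reporter transcripts were quantified by RT-PCR and fluorescent capillary electrophoresis, with DMSO serving as baseline for bidirectional fitting.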

Experiment [3] in a line: ATG_CMV_CIS: Attagene CIS-FACTORIAL HepG2 Assay for human CMV (Internal Marker) (AID 2282928).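 Further: endpoint acts as a background internal control marker rather than a target.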 Conditions: HepG2 CMV promoter reporter, transcription factor profiling; actives raise or lower the signal. The gist of the method:
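24 h chemical treatment, HepG2 with transient multi-reporter transfection; RNA → oligo(dT) RT → PCR → 6-FAM extension → HpaI digest → CE fluorescence. Bidirectional fit, DMSO negative control.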

The nature of experiment [4]: ATG_DR4_LXR_CIS: Attagene CIS-FACTORIAL HepG2 Assay for human Liver X Receptor (LXR), DR4 submotif (AID 2282929). The conditions noted are these: HepG2 Attagene DR4 cis-reporter, mRNA transcription; actives raise or lower the signal. Put shortly: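 HepG2, transient MRTU transfection, cis-element (DR4) promoter; 24 h compound exposure; total RNA → oligo(dT) RT → PCR → 6-FAM primer extension → HpaI cut → CE. Gain/loss vs DMSO, bidirectional fit.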

Experiment [5] is described as follows: ATG_AP_1_CIS: Attagene CIS-FACTORIAL HepG2 Assay for human Activator Protein 1 (AP-1) (AID 2282931). Conditions: HepG2 Attagene cis-factorial AP-1 reporter mRNA; actives raise or lower the signal. The gist of the method:
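Transient MRTU transfection of HepG2 → 24 h chemical treatment → RNA isolation, RT-PCR, 6-FAM labelling, HpaI digest → capillary electrophoresis. Fit: bidirectional, DMSO negative control.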

Experiment [6] can be described thus: ATG_AP_2_CIS: Attagene CIS-FACTORIAL HepG2 Assay for human Activator Protein 2 (AP-2) (AID 2282932). The conditions noted are these: HepG2 AP-2 cis-reporter, Attagene transcription factor profiling; actives raise or lower the signal. The gist of the method: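 Assay in transfected HepG2 with promoter-regulated reporters, 24 h incubation after dosing. Signal is reporter mRNA fluorescence (RT-PCR, capillary electrophoresis), analysed for both increases and decreases relative to DMSO controls.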

The nature of experiment [7]: ATG_BRE_CIS: Attagene CIS-FACTORIAL HepG2 Assay for human Bone Morphogenetic Protein (BMP) Response Element (BRE) (AID 2282933). The conditions noted are these: HepG2 BMP response element reporter, Attagene transcription factor profiling; actives raise or lower the signal. The gist of the method: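 HepG2 cells transiently transfected with multiplexed cis-element reporter units were dosed with chemical for 24 h. Reporter mRNA was measured by RT-PCR with fluorescent labelling, HpaI digestion and capillary electrophoresis; bidirectional fitting relative to DMSO.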

The target in experiment [8] is Retinoic acid receptor alpha (Homo sapiens) (UniProt P10276). Briefly: ATG_DR5_RAR_CIS: Attagene CIS-FACTORIAL HepG2 Assay for human Retinoic Acid Receptor Alpha (RARE), DR5 submotif (AID 2282934). Conditions: HepG2 Attagene cis-factorial RARE DR5 reporter, mRNA; actives raise or lower the signal. The gist of the method: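 Endpoint fitted in both directions relative to DMSO as negative control. It reflects DR5 cis-element reporter mRNA induction in transiently transfected HepG2 cells, measured 24 h after dosing through RT-PCR and fluorescent capillary electrophoresis.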

Experiment [9] is described as follows: ATG_E_Box_CIS: Attagene CIS-FACTORIAL HepG2 Assay for human Enhancer Box (E-box) (AID 2282936). Conditions: HepG2 E-box cis-reporter transcription, actives raise or lower the signal. Put shortly: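 Measured 24 h post-dosing in HepG2 cells transfected with multiple cis-regulated reporter units, signal being reporter mRNA induction detected by fluorescent RT-PCR with capillary electrophoresis; gain or loss fitted against DMSO.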

Experiment [10] is described as follows: ATG_M_61_CIS: Attagene CIS-FACTORIAL HepG2 Assay for M61 Transcription Factor (Internal Marker) (AID 2282937). Conditions: HepG2 Attagene CIS-FACTORIAL M61 internal marker reporter; actives raise or lower the signal. The gist of the method: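 Human liver HepG2, transient MRTU transfection (cis promoter elements), 24 h compound. Total RNA → oligo(dT) RT → PCR → FAM label → HpaI → CE. Internal background marker; bidirectional fitting, DMSO = baseline.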

Experiment [11] can be described thus: ATG_EGR_CIS: Attagene CIS-FACTORIAL HepG2 Assay for human Early Growth Response 1 (EGR1) (AID 2282938). Conditions: HepG2 Attagene CIS-FACTORIAL EGR reporter mRNA; actives raise or lower the signal. The gist of the method: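 Transient transfection of human HepG2 with multiple cis-regulated reporter units, chemical exposure 24 h, total RNA isolated. Reverse transcription, PCR, fluorescent labelling and capillary electrophoresis quantify reporter transcripts; activity fitted bidirectionally against DMSO.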

The nature of experiment [12]: ATG_M_19_CIS: Attagene CIS-FACTORIAL HepG2 Assay for M19 Transcription Factor (Internal Marker) (AID 2282939). Conditions: HepG2 Attagene CIS-FACTORIAL M19 internal marker reporter; actives raise or lower the signal. Put shortly:
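HepG2 cells transiently transfected with cis-regulated multiple reporter transcription units were dosed for 24 h; reporter mRNA was quantified by RT-PCR, 6-FAM primer-extension labelling, HpaI digestion and capillary electrophoresis, with bidirectional fitting against DMSO baseline.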

Experiment [13] is described as follows: ATG_Ets_CIS: Attagene CIS-FACTORIAL HepG2 Assay for human Erythroblast Transformation Specific (ETS) (AID 2282941). The conditions noted are these: HepG2 ETS cis-reporter transcription, actives raise or lower the signal. Put shortly: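 Cis-regulated reporter mRNA induction in HepG2 (transient transfection), 24 h exposure, RT-PCR plus capillary electrophoresis detection; DMSO serves as negative control and baseline.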

Experiment [14] deals with Hepatocyte nuclear factor 3-beta (Homo sapiens) (UniProt Q9Y261). Briefly: ATG_FoxA2_CIS: Attagene CIS-FACTORIAL HepG2 Assay for human Forkhead box A2 (FOXA2) (AID 2282942). Conditions: HepG2 cis-reporter transcription factor activity, 24 h; actives raise or lower the signal. Put shortly:
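Transient MRTU transfection of HepG2 liver cells; 24 h treatment; total RNA → oligo(dT) RT → PCR → FAM primer extension → HpaI cut → CE. Bidirectional fit vs DMSO.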

Experiment [15] is described as follows: ATG_FoxO_CIS: Attagene CIS-FACTORIAL HepG2 Assay for human Forkhead box O (FoxO) (AID 2282943). The conditions noted are these: HepG2 Attagene cis-reporter, FoxO element, mRNA; actives raise or lower the signal. The gist of the method: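 Values reflect reporter mRNA induction or loss in HepG2 cells 24 h post-dosing, fitted bidirectionally with DMSO as negative control and baseline. Detection used RT-PCR and fluorescence capillary electrophoresis.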

A short description of experiment [16]: ATG_GATA_CIS: Attagene CIS-FACTORIAL HepG2 Assay for human GATA Binding Protein (AID 2282944). The conditions noted are these: HepG2 GATA cis-element reporter, Attagene multiplex mRNA; actives raise or lower the signal. The gist of the method: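 HepG2 cells transiently transfected with multiplexed cis-element reporter units reflecting endogenous transcription factor activity; reporter mRNA measured after 24 h dosing by RT-PCR, 6-FAM labeling, HpaI digestion and capillary electrophoresis. Bidirectional fitting versus DMSO baseline.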

The target of experiment [17] is Bile acid receptor (Homo sapiens) (UniProt Q96RI1). Briefly: ATG_IR1_CIS: Attagene CIS-FACTORIAL HepG2 Assay for human Nuclear Receptor Subfamily 1 Group H Member 4 (NR1H4), IR1 submotif (AID 2282946). The conditions noted are these: IR1 reporter transcription, actives raise or lower the signal. The gist of the method:
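Readout: reporter transcript levels by RT-PCR with fluorescent capillary electrophoresis, from HepG2 cells transiently transfected with multiplexed cis-regulated reporters and dosed 24 h. Gain- or loss-of-signal fitted versus DMSO negative control.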

The target in experiment [18] is Aryl hydrocarbon receptor (Homo sapiens) (UniProt P35869). Briefly: ATG_Ahr_CIS: Attagene CIS-FACTORIAL HepG2 Assay for human Aryl Hydrocarbon Receptor (Ahr) (AID 2282930). Conditions: HepG2 AhR cis-factorial reporter transcription; actives raise or lower the signal. Put shortly: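 Values derive from bidirectional fitting against DMSO negative control. Underlying signal: cis-element reporter mRNA in transiently transfected HepG2, harvested 24 h post-dose and measured by RT-PCR plus capillary electrophoresis.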

Experiment [19] deals with Transcription factor E2F1 (Homo sapiens) (UniProt Q01094). Briefly: ATG_E2F_CIS: Attagene CIS-FACTORIAL HepG2 Assay for human E2F Transcription Factor 1 (AID 2282935). Conditions: HepG2 Attagene cis-reporter, E2F reporter RNA transcripts; actives raise or lower the signal. The gist of the method: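 In this cis-factorial format, endogenous factor activity drives transfected reporters in HepG2; transcripts collected at 24 h are quantified by fluorescence after RT-PCR and capillary separation.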

Experiment [20] can be described thus: ATG_GLI_CIS: Attagene CIS-FACTORIAL HepG2 Assay for human Zinc Finger Protein GLI1 (AID 2282945). The conditions noted are these: HepG2, Attagene cis-factorial reporter mRNA, GLI element; actives raise or lower the signal. Put shortly: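 HepG2 cells transiently transfected with cis-promoter multiplexed reporter units report endogenous transcription factor activity. After 24 h chemical exposure, reporter mRNA was quantified by RT-PCR, 6-FAM labelling, HpaI digestion and capillary electrophoresis, with bidirectional fitting against DMSO.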

Chain of CCAAT/enhancer-binding protein beta (Homo sapiens) (P17676 whole entry, looked up): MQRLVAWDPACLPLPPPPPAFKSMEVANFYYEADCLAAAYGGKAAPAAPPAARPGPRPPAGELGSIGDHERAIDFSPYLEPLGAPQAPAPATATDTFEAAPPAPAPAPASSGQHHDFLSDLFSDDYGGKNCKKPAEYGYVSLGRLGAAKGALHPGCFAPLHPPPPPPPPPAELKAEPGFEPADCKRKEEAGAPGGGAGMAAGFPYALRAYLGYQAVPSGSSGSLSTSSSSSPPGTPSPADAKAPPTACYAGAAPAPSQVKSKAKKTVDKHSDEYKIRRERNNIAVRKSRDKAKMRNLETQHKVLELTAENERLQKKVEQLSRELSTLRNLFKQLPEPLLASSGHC
Chain of Transcription factor E2F1 (Homo sapiens) (Q01094 whole entry, looked up): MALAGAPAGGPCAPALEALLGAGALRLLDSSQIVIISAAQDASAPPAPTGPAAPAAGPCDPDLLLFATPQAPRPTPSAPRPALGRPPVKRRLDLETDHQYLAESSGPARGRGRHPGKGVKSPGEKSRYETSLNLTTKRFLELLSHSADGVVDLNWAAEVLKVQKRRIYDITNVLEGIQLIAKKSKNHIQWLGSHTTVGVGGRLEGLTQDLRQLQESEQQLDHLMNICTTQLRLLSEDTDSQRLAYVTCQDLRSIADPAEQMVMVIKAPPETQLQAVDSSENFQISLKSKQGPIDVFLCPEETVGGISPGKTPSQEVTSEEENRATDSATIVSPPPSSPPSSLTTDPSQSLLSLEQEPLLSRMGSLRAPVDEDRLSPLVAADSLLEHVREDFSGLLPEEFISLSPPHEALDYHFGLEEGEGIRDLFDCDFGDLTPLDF
Chain of Aryl hydrocarbon receptor (Homo sapiens) (P35869 whole entry, looked up): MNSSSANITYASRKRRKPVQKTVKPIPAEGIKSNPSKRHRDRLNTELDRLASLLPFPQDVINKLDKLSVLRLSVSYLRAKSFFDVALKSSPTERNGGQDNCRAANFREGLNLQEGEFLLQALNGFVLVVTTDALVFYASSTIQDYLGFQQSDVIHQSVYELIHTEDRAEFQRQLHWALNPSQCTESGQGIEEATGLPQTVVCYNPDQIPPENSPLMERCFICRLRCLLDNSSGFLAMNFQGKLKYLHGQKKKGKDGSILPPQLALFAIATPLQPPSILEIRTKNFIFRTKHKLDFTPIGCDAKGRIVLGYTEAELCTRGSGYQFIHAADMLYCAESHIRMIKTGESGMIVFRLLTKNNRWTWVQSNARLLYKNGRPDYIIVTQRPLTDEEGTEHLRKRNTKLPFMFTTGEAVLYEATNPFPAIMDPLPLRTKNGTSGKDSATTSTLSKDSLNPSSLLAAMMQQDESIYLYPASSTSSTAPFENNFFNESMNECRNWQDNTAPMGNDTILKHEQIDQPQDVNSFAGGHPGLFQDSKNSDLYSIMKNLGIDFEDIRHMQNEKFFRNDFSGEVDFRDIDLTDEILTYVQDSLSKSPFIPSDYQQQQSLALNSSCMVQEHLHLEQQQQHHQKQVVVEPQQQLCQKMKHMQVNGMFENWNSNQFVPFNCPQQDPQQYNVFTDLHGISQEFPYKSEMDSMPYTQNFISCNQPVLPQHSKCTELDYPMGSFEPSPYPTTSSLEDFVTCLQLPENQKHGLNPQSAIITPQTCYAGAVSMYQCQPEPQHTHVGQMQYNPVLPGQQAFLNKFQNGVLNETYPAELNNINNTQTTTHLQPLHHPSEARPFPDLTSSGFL
Chain of Hepatocyte nuclear factor 3-beta (Homo sapiens) (Q9Y261 whole entry, looked up): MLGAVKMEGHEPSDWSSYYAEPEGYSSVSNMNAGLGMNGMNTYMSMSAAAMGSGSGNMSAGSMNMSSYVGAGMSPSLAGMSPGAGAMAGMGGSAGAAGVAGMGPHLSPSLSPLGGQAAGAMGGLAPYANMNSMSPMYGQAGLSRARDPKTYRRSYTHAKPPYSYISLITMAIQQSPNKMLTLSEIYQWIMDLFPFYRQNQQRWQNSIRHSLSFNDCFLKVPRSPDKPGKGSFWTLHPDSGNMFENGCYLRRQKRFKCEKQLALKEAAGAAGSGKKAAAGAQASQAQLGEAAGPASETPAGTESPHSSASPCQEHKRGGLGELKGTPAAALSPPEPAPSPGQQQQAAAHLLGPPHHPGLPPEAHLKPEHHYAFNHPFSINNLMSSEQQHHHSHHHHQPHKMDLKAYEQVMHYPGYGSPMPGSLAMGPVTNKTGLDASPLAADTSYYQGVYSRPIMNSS
Chain of Bile acid receptor (Homo sapiens) (Q96RI1 whole entry, looked up): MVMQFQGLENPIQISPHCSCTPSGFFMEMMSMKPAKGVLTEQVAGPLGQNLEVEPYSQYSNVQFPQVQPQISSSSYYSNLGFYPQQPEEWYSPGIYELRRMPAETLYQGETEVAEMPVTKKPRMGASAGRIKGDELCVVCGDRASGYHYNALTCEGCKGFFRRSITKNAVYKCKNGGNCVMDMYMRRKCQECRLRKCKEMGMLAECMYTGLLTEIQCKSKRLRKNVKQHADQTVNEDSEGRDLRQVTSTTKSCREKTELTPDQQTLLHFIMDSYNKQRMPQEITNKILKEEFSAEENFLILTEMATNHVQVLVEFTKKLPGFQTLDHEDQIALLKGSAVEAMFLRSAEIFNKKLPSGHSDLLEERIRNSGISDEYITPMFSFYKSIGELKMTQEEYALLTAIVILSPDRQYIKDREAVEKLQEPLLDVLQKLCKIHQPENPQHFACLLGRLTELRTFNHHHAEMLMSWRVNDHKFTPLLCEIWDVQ
Chain of Retinoic acid receptor alpha (Homo sapiens) (P10276 whole entry, looked up): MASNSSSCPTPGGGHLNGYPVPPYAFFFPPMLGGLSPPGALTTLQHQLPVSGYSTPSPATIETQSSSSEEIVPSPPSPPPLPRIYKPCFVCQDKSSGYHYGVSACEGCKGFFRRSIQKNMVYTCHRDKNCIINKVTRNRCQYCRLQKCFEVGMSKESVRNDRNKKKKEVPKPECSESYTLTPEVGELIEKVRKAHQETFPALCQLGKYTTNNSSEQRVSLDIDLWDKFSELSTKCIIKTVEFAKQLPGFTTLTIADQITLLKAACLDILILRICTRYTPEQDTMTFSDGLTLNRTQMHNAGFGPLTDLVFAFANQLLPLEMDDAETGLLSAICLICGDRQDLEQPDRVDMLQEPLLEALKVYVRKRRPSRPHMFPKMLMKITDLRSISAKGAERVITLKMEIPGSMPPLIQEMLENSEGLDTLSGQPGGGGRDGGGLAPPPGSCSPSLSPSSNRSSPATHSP

Regarding `Nc1ccc(Cl)c([N+](=O)[O-])c1`, the outcome in experiment [1], in experiment [2], in experiment [3], in [4], in experiment [5] and in [6] was inactive. Further, the compound was classed as inactive in experiment [7], in [8], in experiment [9], in experiment [10], in [11] and in [12]. For the same compound, the result in experiment [13], in experiment [14], in experiment [15], in [16] and in experiment [17] was inactive.
For `Cc1ccc(-c2ccccc2)cc1`, the compound was called inactive in experiment [1], in experiment [2], in experiment [3], in experiment [18], in experiment [5] and in [6]. Also, the compound was called inactive in experiment [7], in [8], in experiment [19], in [9], in [10] and in experiment [11]. In addition, the outcome in experiment [12], in experiment [13], in experiment [14], in experiment [15], in [16] and in experiment [20] was inactive.
One may read the AC50 as the midpoint of the concentration-response curve, whichever way the signal moves. As to `Clc1cc(Cl)c(-c2c(Cl)c(Cl)cc(Cl)c2Cl)cc1Cl`, the result in [1], in experiment [2], in experiment [18], in experiment [6], in experiment [7] and in experiment [8] was inactive. The call in experiment [19], in experiment [9], in experiment [10], in experiment [11], in experiment [12] and in experiment [13] was inactive. Moreover, the compound was classed as inactive in experiment [14], in experiment [15], in experiment [16], in experiment [20] and in experiment [17]. For the same compound, the AC50 in experiment [3] is 30.4 µM (active); in experiment [5], 35 µM (active).
Consider `CCCCCCCCN1CCCC1=O`, for which the AC50 in experiment [1] was 151 µM (active). In addition, the outcome in experiment [2], in experiment [3], in experiment [5], in experiment [6], in experiment [7] and in [8] was inactive. For the same compound, the compound was called inactive in [19], in experiment [9], in experiment [10], in experiment [11], in [12] and in experiment [13]. In addition, the outcome in experiment [14], in experiment [15], in experiment [16], in experiment [20] and in experiment [17] was inactive.
Take `COS(=O)(=O)O`: the compound was called inactive in [1], in [2], in experiment [3], in experiment [18], in experiment [5] and in experiment [6]. Moreover, the result in experiment [7], in experiment [8], in experiment [19], in experiment [9], in experiment [10] and in [11] was inactive. Further, the result in [12], in experiment [13], in experiment [14], in experiment [15], in experiment [16] and in experiment [20] was inactive. Further, the call in [17] was inactive.
In the case of `CCCCCCCC(=O)OCC(O)CO` (stereo not drawn), the outcome in experiment [1], in experiment [2], in experiment [3], in [18], in experiment [5] and in experiment [6] was inactive. Further, the call in [7], in [8], in experiment [19], in experiment [9], in experiment [10] and in experiment [11] was inactive. The outcome in experiment [12], in experiment [14], in experiment [15] and in experiment [20] was inactive.
As for `O=C1OC[C@H](Cc2cccc(O)c2)[C@H]1Cc1cccc(O)c1`, the outcome in experiment [1], in experiment [2], in [3], in [18], in experiment [5] and in [6] was inactive. Further, the compound was classed as inactive in experiment [7], in experiment [8], in experiment [19], in experiment [9], in [10] and in experiment [11]. Moreover, the result in experiment [12], in experiment [13], in experiment [14] and in [16] was inactive.
